Measured values: PMC8769072, “Proteome‐scale mapping of binding sites in the unstructured regions of the human proteome” (Molecular Systems Biology, 2022)

target: SUMO1 1-101, P63165
Sequence (P63165 whole entry): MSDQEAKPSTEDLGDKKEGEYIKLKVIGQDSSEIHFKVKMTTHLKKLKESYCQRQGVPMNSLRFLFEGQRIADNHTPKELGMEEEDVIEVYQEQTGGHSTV

Selected by phage display, active:
PGADVVDLTLDSSSSS [PIAS4, Q8N2W9] confidence 2
GIQYIDLSSDSEDVVS [SMARCAD1, Q9H4L7] confidence 4
DEIVDLTAESLEPVVV [RNF4, P78317] confidence 2
SPAEVVDLTLDEDSRR [C18orf25, Q96B23] confidence 4
AEVVDLTVDEDEPTVV [RNF111, Q6ZNA4] confidence 2
VEVIDLTIESSSDEED [PIAS3, Q9Y6X2] confidence 4
EEEDDVVFVSSKPGSP [TTF2, Q9UNY4] confidence 2
ALENRVAVLENQNKTL [CREB1, P16220] confidence 2
DDDEPIFVGEISSSKP [ZNF280D, Q6N043] confidence 2
DDDDVVFIESIQPPSI [ZMYM5, Q9UJ78] confidence 3

target: SIN3A 295-383, Q96ST3
Sequence (Q96ST3 295-383): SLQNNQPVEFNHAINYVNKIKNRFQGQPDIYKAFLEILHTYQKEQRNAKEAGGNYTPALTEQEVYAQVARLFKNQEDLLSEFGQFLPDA

Selected by phage display, active:
AGGDLAGLLEALSDMG [NFKB2, Q00653] confidence 2
IEALLEAGQARDAQDV [RRBP1, Q9P2E9] confidence 2
LQALLAATSTAGSQDI [SNTA1, Q13424] confidence 2
LWEDLLHAAEAHSSAT [PHTF2, Q8N3S3] confidence 2
MAFSELLDLVGGLGRF [SLC22A12, Q96S37] confidence 2
GDWLTMLREASDEIVA [WWC2, Q6AWC2] confidence 2
SGTAGAALLALLAALA [EGFR, P00533] confidence 2
DFSSLLHALSFEQILQ [DENND2D, Q9H6A0] confidence 2

target: TLN1 309-401, Q9Y490
Sequence (Q9Y490 309-401): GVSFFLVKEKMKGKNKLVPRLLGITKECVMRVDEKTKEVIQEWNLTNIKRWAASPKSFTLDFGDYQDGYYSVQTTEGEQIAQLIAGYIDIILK

Selected by phage display, active:
WTFSPLTETEMQITAV [PRUNE2, Q8WUY3] confidence 2
EEESMFFSNPLFLASP [PSD4, Q8NDX1] confidence 2
SQSDDGPIMWVRPGEQ [RSBN1, Q5VWQ0] confidence 2
TTGGGWVISRIFDSGY [FMO1, Q01740] confidence 4
AHLWFDNQIFVADTSE [ATP12A, P54707] confidence 3
AVVWIDSTLHQPMFLL [OR52W1, Q6IF63] confidence 2
QWVTSPLHSPTLKDAH [ARHGAP31, Q2M1Z3] confidence 4
ALPSTWIENKLYGMSD [RET, P07949] confidence 4
EDLKWLWYENRIYVLG [NEMP2, A6NFY4] confidence 2
GLYPIIWQYPNGTHAY [JMJD1C, Q15652] confidence 2
DLIFTDSKLYIPLEYR [TPTE, P56180] confidence 4

target: PEX14 16-84, O75381
Sequence (O75381 16-84): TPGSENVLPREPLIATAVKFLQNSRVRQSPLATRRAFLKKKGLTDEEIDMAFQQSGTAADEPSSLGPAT

Selected by phage display, active:
DPNDQVAMGRQWLAIQ [AATF, Q9NY61] confidence 3
KLEHTWKALVHDGDTV [PIP5K1C, O60331] confidence 3
MAAVWQQVLAVDARYN [WDR13, Q9H1Z4] confidence 3
SLPEGLDMERRWGQVS [NR3C2, P08235] confidence 2
EVQTENHAPWSISDYF [AGGF1, Q8N302] confidence 2
VKDLEEHWQRHLARTT [EVI5, O60447] confidence 3
GAAASLSEAWLRAGEG [SPIDR, Q14159] confidence 2
LTEREWADEWKHLDHA [CBFA2T2, O43439] confidence 4
ELHHIWQSQQRLQPVA [IRF5, Q13568] confidence 3
DSHVSLETEWGQYWDE [ARHGAP27, Q6ZUM4] confidence 3
WEEEFGREMRRQLWLE [FAM186B, Q8IYM0] confidence 2
SEQNKLGELWEEMALS [GPATCH2L, Q9NWQ4] confidence 3
LSGEHAYLQSSWNLLD [CACNA1H, O95180] confidence 2
SATVPDQEELGEVWQR [HECW2, Q9P2P5] confidence 3
DMQLLWEKAVQQHQHG [SUGP1, Q8IWZ8] confidence 2
VLMESLKSIWSSSMMH [SMG7, Q92540] confidence 3
GGLEGWWLASLHGRQG [NEDD9, Q14511] confidence 4
GHPELSEAELQQLYAS [ZFHX4, Q86UP3] confidence 2
STPLPEPHIDLELVWR [C9orf131, Q5VYM1] confidence 2
LNSYEAEWDMVNTVSF [TBC1D15, Q8TC07] confidence 2
AGSQAQELAEAWEGAR [RIMBP3, Q9UFD9] confidence 2
DLSEAWMQANYDPLSD [ELOA2, Q8IYF1] confidence 3
RMEKLEGYWGEAQSLA [PPP1R9B, Q96SB3] confidence 3
ELEEEWLKEAGLSNLF [ARHGAP18, Q8N392] confidence 2
RMDEAWEQSRAPGPVH [RIMBP2, O15034] confidence 2
PPPSPEDLAELWGHGV [CHTF18, Q8WVB6] confidence 3
EMEKNWQELLHETKQR [SYCE3, A1L190] confidence 2
QLQEAWLAEAQVPDDE [ETV5, P41161] confidence 3
DAEERGEQALQDAWQK [KRT77, Q7Z794] confidence 2

target: TNKS 174-649, O95271
Sequence (O95271 174-649): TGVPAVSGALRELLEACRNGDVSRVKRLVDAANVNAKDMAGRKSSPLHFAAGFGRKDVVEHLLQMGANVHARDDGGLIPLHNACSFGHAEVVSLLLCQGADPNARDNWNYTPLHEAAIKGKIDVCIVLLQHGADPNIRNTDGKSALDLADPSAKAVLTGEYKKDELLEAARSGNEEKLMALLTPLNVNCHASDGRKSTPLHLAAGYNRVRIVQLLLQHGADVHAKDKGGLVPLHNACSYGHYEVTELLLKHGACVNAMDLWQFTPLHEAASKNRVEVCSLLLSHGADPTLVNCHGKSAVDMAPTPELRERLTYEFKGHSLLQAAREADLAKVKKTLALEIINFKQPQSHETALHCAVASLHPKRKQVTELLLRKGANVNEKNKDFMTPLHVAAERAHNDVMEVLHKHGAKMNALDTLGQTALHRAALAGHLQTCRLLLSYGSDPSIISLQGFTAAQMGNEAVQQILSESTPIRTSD

Selected by phage display, active:
LSTGYLQIAERREPIG [DTNBP1, Q96EV8] confidence 4
DGVARTPPVGMSGQVA [KIF26A, Q9ULI4] confidence 3
PGSLREDPLGEAQPQI [INPP5K, Q9BT40] confidence 4
QGLLHEAGSTDDRIVV [SPNS1, Q9H2V7] confidence 2
